Laboratory results published in PubChem BioAssay.
The source made the active and inactive calls.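 Rule for the calls, unless noted: active = inhibition of the reporter signal at or above 50%; inactive = inhibition below 50%.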

Key:
[1] = inhibitors of TNFa-induced NFkB p65 translocation, primary screen, imaging, HUVEC, MLSMR starter and 10KST1 sets (AID 438;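 active = inhibition above 20% together with a positive visual image hit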;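 note: compound added about 3h40 before a 20 min TNFalpha stimulation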;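 for inhibition: signal is the nuclear over cytoplasmic p65 intensity ratio per well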); conditions: HUVEC TNFa-induced p65 nuclear translocation; cell count: measured here: nuclei count (cytotoxicity indicator), at 2.08 µM; inhibition: at 2 µM, stronger effect = higher value, 0% TNFa-plus-vehicle, 100% no-TNFa wells
[2] = inhibitors of mutant huntingtin aggregation, primary screen, imaging, exon1htt(103Q)mCFP cells, high-content imaging (AID 483;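 active = visual image review flags a hit and inhibition of aggregation exceeds 20%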;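 note: compound exposure lasted 3 days before fixation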;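 for nuclei count: percent of the per-plate median nuclei count of sample wells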); conditions: exon1htt(103Q)mCFP cell line, aggregate imaging, at 2 µM; inhibition of aggregation: stronger effect = higher value; nuclei count: measured here: cell count, toxicity
[3] = inhibitors of E-selectin induction by TNFa, primary screen, imaging, HUVEC, immunofluorescence, MLSMR starter and 10KST1 sets (AID 487;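 active = visually confirmed hit in the image check and inhibition above 20%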;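 for inhibition: signal is fraction of cell area covered by stained E-selectin grains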;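 for nuclei count: 100% = median nuclei count of all wells on the same plate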); conditions: HUVEC TNFalpha-induced E-selectin immunofluorescence imaging, at 2 µM; inhibition: stronger effect = higher value; nuclei count: measured here: cell number, toxicity
[4] = target: Voltage-gated potassium channel subunit beta-2 (Rattus norvegicus) (UniProt P62483); experiment: KvBeta enzyme negative modulators, primary screen, biochemical, NADPH fluorescence (AID 622;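 active = fluorescence slope higher than the sample average by over 3 SD, cut at about -0.22 in these data, passing the limit was not always enough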;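 note: slope of raw intensity against log time taken from 70 to 1610 s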); conditions: recombinant KvBeta, 4-cyanobenzaldehyde reduction, at 10 µM, stronger effect = higher value
[5] = target: Voltage-gated potassium channel subunit beta-2 (Rattus norvegicus) (UniProt P62483); experiment: KvBeta positive modulators, primary screen, biochemical, NADPH fluorescence (AID 623;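 active = NADPH fluorescence slope more negative than the mean of all samples by about 3 SD, 99.7% confidence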;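 note: fluorescence intensity change per second fitted from 20 to 320 s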); conditions: Recombinant KvBeta, NADPH fluorescence decrease slope, 10 min; at 10 µM; stronger effect = lower value
[6] = target: Alpha-2C adrenergic receptor (Homo sapiens) (UniProt P18825); experiment: modulators of alpha2C/GIRK thallium flux, primary screen, cell-based, HEK293 alpha2C/GIRK1/2 (AID 624;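 active = fluorescence slope after compound addition differing from the mean of all screened samples at 99.7% confidence, in either direction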;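 note: slope of fluorescence ratio to pre-addition baseline per second over 15 to 24 s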); conditions: thallium flux BTC fluorescence, at 10 µM, actives lie on both sides
[7] = inhibitors of Sendai virus-induced IRF3 signaling, primary screen, TLR/RLR signaling modifier project, cell-based, Sendai virus stimulus, luciferase, 10K MLSCN set (AID 602276;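 active = inhibition at or above 50% at 10 µM; inactive = inhibition below 50%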;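 note: firefly luciferase from ISG56 promoter only with Renilla not read in this screen; 0% = Sendai virus plus DMSO and 100% = medium plus DMSO without virus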); conditions: HEK293 RL24 IRF3 luciferase reporter, at 10 µM, stronger effect = higher value
[8] = inhibitors of poly I:C-induced TLR3 signaling, primary screen, cell-based, poly I:C stimulus, luciferase, 10K MLSCN set (AID 602277); conditions: HEK293-TLR3 RL24 IRF3 luciferase reporter, at 10 µM, stronger effect = higher value

Alpha-2C adrenergic receptor (Homo sapiens), sequence (P18825 whole entry, looked up): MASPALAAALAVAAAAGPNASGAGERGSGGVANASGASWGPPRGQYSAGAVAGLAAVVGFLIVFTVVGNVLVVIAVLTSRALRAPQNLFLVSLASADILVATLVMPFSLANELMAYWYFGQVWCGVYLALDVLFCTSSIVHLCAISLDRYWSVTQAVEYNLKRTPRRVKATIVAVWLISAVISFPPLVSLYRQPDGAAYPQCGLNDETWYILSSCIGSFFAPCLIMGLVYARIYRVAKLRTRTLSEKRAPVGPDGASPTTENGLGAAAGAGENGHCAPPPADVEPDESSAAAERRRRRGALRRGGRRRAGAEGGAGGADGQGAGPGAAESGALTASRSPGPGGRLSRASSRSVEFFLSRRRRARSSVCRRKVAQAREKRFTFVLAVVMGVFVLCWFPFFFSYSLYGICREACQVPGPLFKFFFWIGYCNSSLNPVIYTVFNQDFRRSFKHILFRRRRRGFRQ
Voltage-gated potassium channel subunit beta-2 (Rattus norvegicus), sequence (P62483 whole entry, looked up): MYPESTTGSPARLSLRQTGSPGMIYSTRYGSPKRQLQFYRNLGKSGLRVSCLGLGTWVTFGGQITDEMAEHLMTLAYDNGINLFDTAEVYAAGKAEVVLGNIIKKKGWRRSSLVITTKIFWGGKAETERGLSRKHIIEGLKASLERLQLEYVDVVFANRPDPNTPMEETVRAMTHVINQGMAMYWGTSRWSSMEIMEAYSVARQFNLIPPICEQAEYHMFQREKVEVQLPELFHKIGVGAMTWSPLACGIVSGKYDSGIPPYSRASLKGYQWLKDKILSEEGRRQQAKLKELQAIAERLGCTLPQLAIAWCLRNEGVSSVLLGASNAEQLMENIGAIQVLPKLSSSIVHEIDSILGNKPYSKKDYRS

Row | Structure (SMILES) | cell count [1] | inhibition [1] | inhibition of aggregation [2] | nuclei count [2] | inhibition [3] | nuclei count [3] | fluorescence slope [4] | NADPH fluorescence slope [5] | slope [6] | inhibition [7] | inhibition [8]
1 | Cn1c(=O)c2c(nc(SCC(=O)NCc3ccco3)n2C)n(C)c1=O | 616 | 1.7% (inactive) | 19% (inactive) | 78.5% | -63.1% (inactive) | 100% | -0.611 (inactive) | 1.2e-05 (inactive) | 0.00578 (inactive) | 3.04% (inactive) | 5.37% (inactive)
2 | CCc1nnc(-n2nc(C)cc2-c2ccccc2)n1N | 648 | -2.4% (inactive) | 0.6% (inactive) | 104% | -20.7% (inactive) | 109% | -0.551 (inactive) | 2.6e-05 (inactive) | 0.00642 (inactive) | 15.3% (inactive) | 22.1% (inactive)
3 | CCOC(=O)N1CCN(CC(=O)Nc2cc(C)nn2-c2nc3ccccc3s2)CC1 | 859 | 9.9% (inactive) | -38.2% (inactive) | 101% | -132% (inactive) | 122% | -0.609 (inactive) | 2.4e-05 (inactive) | 0.00559 (inactive) | 13.7% (inactive) | 27.3% (inactive)
4 | CCCc1nnc2n1N=C(c1ccc(OC)c(OC)c1)CS2 | 321 | -12.4% (inactive) | -0.1% (inactive) | 83.3% | 12.3% (inactive) | 99.3% | -0.584 (inactive) | -5.6e-05 (inactive) | 0.00347 (inactive) | 16.9% (inactive) | 37.3% (inactive)
5 | COc1ccc2nc(NC(=O)c3ccoc3C)sc2c1 | 362 | 1.4% (inactive) | -11.6% (inactive) | 106% | -75.7% (inactive) | 118% | -0.38 (inactive) | -2.2e-05 (inactive) | 0.00322 (inactive) | -30.4% (inactive) | -105% (inactive)
6 | COc1cccc(C2CC(c3ccc(F)cc3)Nc3nc(N)nn32)c1 (centres undefined) | 605 | -6.5% (inactive) | 1.4% (inactive) | 105% | -6.1% (inactive) | 117% | -0.501 (inactive) | 2.1e-05 (inactive) | 0.00747 (inactive) | -17.7% (inactive) | 16.2% (inactive)
7 | O=C(OC1CCOC1=O)c1ccc(S(=O)(=O)N2CCCCCC2)cc1 (centres undefined) | 466 | 1.1% (inactive) | -2.3% (inactive) | 92.8% | -116% (inactive) | 97.1% | -0.329 (inactive) | 7.8e-06 (inactive) | 0.00585 (inactive) | 5.47% (inactive) | 14.9% (inactive)
8 | O=C(CCn1c(=O)oc2ccccc21)N1CCCCCC1 | 776 | -23.3% (inactive) | -23.8% (inactive) | 123% | -26.2% (inactive) | 123% | -0.316 (inactive) | -5.9e-05 (inactive) | 0.00656 (inactive) | -8.11% (inactive) | -6.91% (inactive)
9 | Cc1cccc2cc(COC(=O)C(C)(C)C)c(=O)[nH]c12 | 364 | 5.1% (inactive) | 2.3% (inactive) | 102% | 14.2% (inactive) | 89.1% | -0.471 (inactive) | 3.7e-06 (inactive) | 0.0027 (inactive) | 10.9% (inactive) | 22.5% (inactive)
10 | CCOC(=O)N1CCC(N2C(=O)c3ccccc3C2Nc2ccc3c(C)cc(=O)oc3c2)CC1 (centres undefined) | 654 | 2.3% (inactive) | -19.4% (inactive) | 101% | -65.6% (inactive) | 121% | -0.0451 (active) | -9.7e-08 (inactive) | 0.00764 (inactive) | 14.2% (inactive) | 18% (inactive)
11 | COC(=O)c1ccccc1S(=O)(=O)NC(=O)c1ccccc1 | 368 | -2.8% (inactive) | -12.4% (inactive) | 96.8% | -26% (inactive) | 114% | -0.593 (inactive) | -3.3e-08 (inactive) | 0.00588 (inactive) | 13.5% (inactive) | 24.3% (inactive)
12 | Cn1c(=O)cc(OCC(=O)NCCCN2CCN(c3cccc(Cl)c3)CC2)c2ccccc21 | 583 | 8% (inactive) | -42.4% (inactive) | 98.2% | -83.7% (inactive) | 128% | -0.514 (inactive) | -1.4e-05 (inactive) | 0.00636 (inactive) | 25% (inactive) | 31.3% (inactive)
13 | Cc1cccc(NC(=O)Nc2cccc(C#N)c2)n1 | 907 | -1.7% (inactive) | 10.2% (inactive) | 112% | -77.1% (inactive) | 121% | -0.567 (inactive) | -3.2e-05 (inactive) | 0.00605 (inactive) | -22.3% (inactive) | -135% (inactive)
14 | CS(=O)(=O)NCCSCc1c(F)cccc1Cl | 270 | 5.5% (inactive) | 0% (inactive) | 106% | -41.6% (inactive) | 96.6% | -0.527 (inactive) | -2.1e-05 (inactive) | 0.00448 (inactive) | 2.63% (inactive) | 0.999% (inactive)
